# High-throughput results (PubChem)
# EWS-Fli inh = EWS/Fli-driven NR0B1 reporter inhibitors, primary screen, A673 cells, NR0B1 luciferase, luminescence, MLPCN library | viability-normalised | inhibition, % at 12.6 µM | hit rate 0.67% among 350,000;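 active = mean inhibition of at least 50% after viability correction, with every replicate also passing that limit; inconclusive = mean reaches 50% but only one of two replicates passes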;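 note: firefly luciferase signal divided by Alamar Blue viability fluorescence both relative to DMSO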
# F508del corr = F508del CFTR correction, initial screen, CFBE line, single point; activity (quench increase), % at 7.58 µM; CFBE cells, YFP halide quenching; stimulated with forskolin plus potentiator P3; % fluorescence drop versus neutral controls; hit rate 0.36% among 350,000;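 active = mean added fluorescence quench of at least 8% versus neutral control, with both replicates also reaching 8%; inconclusive = only one of the mean or replicate conditions met; inactive = mean below 8% and not both replicates reaching 8%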;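 note: cells transiently co-express mutant CFTR-F508del with the halide-sensitive YFP; corrector assay measuring rescue of mutant channel to the surface after 24 h compound exposure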
# HIV Env fusion = inhibitors of HIV-1 Env-driven cell-cell fusion, primary screen, HeLa-JRFL effector, CEM21 target cells, luciferase; inhibition, % at 12.3 µM; hit rate 1.1% among 360,000; AID 651610, 2012;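 active = mean replicate inhibition score of at least 50 and every replicate individually at or above 50; inconclusive = only one of the two criteria met; inactive = mean below 50 and not all replicates reaching 50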
# INS-1E GSIS act = GLuc luminescence reporter in INS-1E cells, primary screen for activators of glucose-dependent secretion of insulin. INS-1E GLuc reporter insulin secretion, 2-3 h. activation, % at 16.6 µM. hit rate 0.61% among 370,000. AID 743287, 2014;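 active = lowest replicate activation of at least 40%, so every replicate reaches that level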
# PAX8 reporter = inhibitors of PAX8-driven TPO luciferase reporter, primary screen, RMG-I cells, single concentration. SteadyGlo, 24 h. inhibition, % at 12.6 µM. hit rate 1.2% among 360,000. AID 652154, 2013;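 active = mean replicate inhibition at least 60% with every replicate also reaching 60%; inconclusive = only one of the two criteria is met; inactive = mean below 60% and not all replicates reaching 60%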;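 note: luciferase light reporting Pax8 driven TPO promoter activity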
# PGC1a acetyl inh = inhibitors of PGC1a acetylation signal, primary screen, cell-based, U2OS, AlphaScreen, inhibitor mode; AlphaScreen anti-acetyl-lysine; with virally co-expressed GCN5 acetyltransferase; inhibition, % at 15.6 µM; hit rate 0.17% among 350,000;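 active = every replicate shows inhibition of at least 40%; inconclusive = mean inhibition at least 40% but some replicate below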
# A number is an active result; – = inactive; ? = inconclusive; · = not tested or not shown; ! = not confirmed by another sample; [ ] = another dose, or the depositor's remark. In the library only some 2.7% were active in any assay of this set; here they are far more common.
SMILES,EWS-Fli inh,F508del corr,HIV Env fusion,INS-1E GSIS act,PAX8 reporter,PGC1a acetyl inh
Cc1cc(C)n2c(=O)c3ccc(Cl)cc3nc2c1C#N,–,–,–,–,–,·
COc1ccccc1NC(=O)N[C@H]1CC[C@H](CC(=O)N[C@@H](C)c2ccccc2)O[C@H]1CO,–,–,–,–,–,–
C[C@H]1CN([C@@H](C)CO)C(=O)c2cc(-c3ccccc3F)cnc2O[C@H]1CN(C)C(=O)CN(C)C,–,–,–,–,·,–
N#C[C@H]1[C@H](c2ccc(C#CC3CCCCC3)cc2)[C@H](CO)N1C(=O)Nc1ccc(F)cc1,–,–,–,–,92,–
C[C@H](CO)N1C[C@H](C)[C@@H](CN(C)S(=O)(=O)c2ccc(Cl)cc2)OCCCC[C@H](C)Oc2ccc(NS(=O)(=O)c3ccccc3)cc2C1=O,–,–,·,–,75.9,–
COc1ccc(S(=O)(=O)Nc2cccc3c2O[C@H](CN(C)S(=O)(=O)c2ccc(F)cc2)[C@H](C)CN([C@@H](C)CO)C3=O)cc1,–,–,–,–,–,–
COCCOC(=O)N1C(=O)[C@@]2(c3cc(C#Cc4ccc(OC)cc4)ccc31)[C@H](c1ccc(O)cc1)N1[C@H](c3ccccc3)[C@H](c3ccccc3)OC(=O)[C@H]1[C@@H]2C(=O)N1CCCCCCC1,–,–,–,·,–,·
C=CCn1c(O)c(N=NC(=S)Nc2cccc(OC)c2)c2ccccc21,·,·,·,–,·,·
O=S(=O)(c1ccccc1F)N1C[C@@H]2[C@H](c3ccccc31)[C@H](CO)N2Cc1ccc2c(c1)OCO2,–,–,·,–,–,–
COc1ccc(S(=O)(=O)N(C)C[C@@H]2Oc3ncc(-c4cc5ccccc5o4)cc3C(=O)N([C@H](C)CO)C[C@@H]2C)cc1,–,–,69[16.7 µM],·,·,–
CC(=O)Nc1cccc(-c2ccnc3c2CC(C)(C(=O)NCc2cccs2)O3)c1 (stereo not given),60,9.9,–,·,–,·
Cc1nn(-c2ccccc2Cl)c(Cl)c1/C=C(\C#N)C(N)=O,–,·,–,64,–,·
O=C(Cn1c(=O)n(CC2CCCO2)c(=O)c2ccccc21)c1ccc(Cl)c(Cl)c1 (stereo not given),·,·,58.0,·,·,–
C[C@@H]1CN([C@@H](C)CO)C(=O)CCCn2nncc2CO[C@H]1CN(C)Cc1ccccc1,–,–,–,41!,–,–
NCC[C@H]1CC[C@H](NC(=O)NC2CCCCC2)[C@H](CO)O1,–,–,–,–,–,–
CCCN(C)C[C@H]1Oc2cc(C#Cc3ccccc3)ccc2S(=O)(=O)N([C@H](C)CO)C[C@H]1C,–,–,–,–,·,–
COc1ccc(C2=Nn3c(nnc3-c3ccccc3F)SC2)cc1OCC1CC1,55.5,–,–,78.7,–,–
O=c1[nH]nc(Sc2ncnc3sccc23)n1CCc1ccccc1,·,·,64,·,83,·
O=C(Nc1ccc(OCC(=O)N2CCOCC2)cc1)c1cncc(Br)c1,·,·,57,–,–,–
CN(C)C(=O)c1ccc(-c2ccc(C3[C@@H]4CN(Cc5nccs5)C[C@H]3N4)cc2)cc1 (stereo not given in full),53!,–,·,–,–,–
COCc1cc(N2CCN(C(=O)OC(C)(C)C)C[C@H]2C)ccc1N1CCS(=O)(=O)CC1,–,–,58.6,–,–,·
CCCN1C[C@@H](C)[C@@H](OC)CN(C)C(=O)c2cc(NS(C)(=O)=O)ccc2OC[C@@H]1C,–,–,–,–,–,–
Cc1cc(C)nc(Nc2nc(C(N)CCc3ccccc3)cs2)n1 (stereo not given),–,–,74,–,–,–
COc1ccc2c3c(n(C)c2c1)[C@@H](CO)N(C(=O)C1CC1)CC31CCN(CC2CCCC2)CC1,–,–,·,–,–,·
CC(C)c1cn(CC[C@H]2CC[C@@H](NC(=O)c3cccc(F)c3)[C@H](CO)O2)nn1,–,–,–,–,–,–
SMILES,EWS-Fli inh,F508del corr,HIV Env fusion,INS-1E GSIS act,PAX8 reporter,PGC1a acetyl inh
C[C@@H]1CN([C@@H](C)CO)C(=O)c2cc(NC(=O)Nc3cccc4ccccc34)ccc2O[C@H]1CN(C)C(=O)Nc1ccc(F)cc1,–,–,–,–,·,–
O=C(C[C@H]1C[C@@H]2c3cc(NS(=O)(=O)c4ccc(F)cc4)ccc3O[C@@H]2[C@H](CO)O1)N1CCc2ccccc2C1,–,–,–,–,–,–
CCN=C1S/C(=C/c2ccc(-c3ccc(Cl)cc3C(=O)O)o2)C(=O)N1CC,–,–,–,87.6,–,·
CCOC(=O)[C@@H](C)N(C(=O)OC(C)(C)C)S(=O)(=O)N(Cc1ccccc1)[C@H](C(=O)OC)C(C)C,–,–,85,·,–,–
Cc1ccc2oc(-c3ccc(NC(=O)c4ccc5c(c4)OCO5)cc3)nc2c1,·,·,–,246,–,–
Nc1nc(Cl)nc2c1ncn2C1OC(CO)C(O)C1O (stereo not given),–,–,·,–,·,–
Cc1ccc(-c2[nH]ncc2CNCCc2cnn(-c3ccccc3)c2)cc1C,–,–,66.4,–,–,–
O=C(NNS(=O)(=O)c1ccc(F)cc1F)C1Cc2c(ccc3ccccc23)O1 (stereo not given),·,·,97,·,–,–
CN(C(=O)c1ccc(S(=O)(=O)c2cccc(Cl)c2)c([N+](=O)[O-])c1)C1CCCCC1,·,·,59,–,–,–
Cc1ccc(S(=O)(=O)Nc2ccc3c(c2)C(=O)N([C@@H](C)CO)C[C@@H](C)[C@@H](CN(C)S(=O)(=O)c2ccccc2)OCCCC[C@H](C)O3)cc1,–,–,?,–,–,–
COc1ccc2c3c([nH]c2c1)[C@@H](CO)N(C(=O)Nc1cccc(F)c1)CC31CN(S(=O)(=O)c2ccccc2)C1,·,·,·,–,·,·
CC[C@@]12C(=O)N(c3cccc(F)c3)C(=O)N1[C@H](c1ccc(Cl)cc1)[C@@H]1C(=O)N(C3CCCCC3)C(=O)[C@@H]12,–,–,95,–,–,·
C[C@@H]1CCCCO[C@H](CN(C)S(=O)(=O)c2ccc(Cl)cc2)[C@@H](C)CN([C@H](C)CO)C(=O)c2cc(NS(=O)(=O)c3cccs3)ccc2O1,–,–,–,–,–,–
C[C@H](CO)N1C[C@H](C)[C@H](CN(C)C(=O)CCCN(C)C)OCCCC[C@H](C)Oc2ccc(NC(=O)NC3CCCCC3)cc2C1=O,–,–,–,–,–,·
COc1ccccc1S(=O)(=O)N(C)C[C@@H]1OCc2ccccc2-c2c(n(C)c3ccccc23)C(=O)N([C@@H](C)CO)C[C@@H]1C,–,–,–,–,–,–
CCc1c(C)sc(NC(=O)c2cc(-c3ccc(OC)c(OC)c3)on2)c1C#N,·,·,–,80,·,–
